Measurements: the supplement of paper PMC3342239
Counter-ions that a name gives are not always drawn.

Test system: Saccharomyces cerevisiae
Assay: fraction of cells in G1 phase (DNA content, flow cytometry); higher = more cells with unreplicated DNA (G1 delay)
Conditions: temperature: 30 C; YPD; JTY2953 pdr5 snq2 (sensitized); drug added to: cultures diluted from stationary phase; 6-7 h
Method in brief: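 For the G1 fraction, the Dean-Jett-Fox G1 peak area was divided by the sum of the G1 and G2/M areas. S. cerevisiae in YPD at 30°C received library drugs and was fixed 6–7 h later for sensitized JTY2953 (diluted 1∶200 from overnight, final 20 µg/ml), 6 h later for dividing JTY2953, or 4.33 h later for BY4741. Fixed cells were stained with SYTOX Green and 10,000 events recorded by flow cytometry.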

Row | Compound | fraction of cells in G1 phase
1 | CN1CCCN=C1/C=C/c1cccs1 [Pyrantel pamoate] (33.6309 µM) | 0.464
2 | OCCN(CCO)c1nc(N2CCCCC2)c2nc(N(CCO)CCO)nc(N3CCCCC3)c2n1 [Dipyridamole] (39.6324 µM) | 0.535
3 | CC(CN1c2ccccc2Sc2ccccc21)N(C)C (centres undefined) [Promethazine HCl] (70.317 µM) | 0.204
4 | Cc1nc2n(c(=O)c1CCN1CCC(c3noc4cc(F)ccc34)CC1)CCCC2 [Risperidone] (48.7216 µM) | 0.472
5 | O=C1C(=O)c2ccccc2C(O)=C1C1CCC(c2ccc(Cl)cc2)CC1 (centres undefined) [Atovaquone] (54.5185 µM) | 0.493
6 | CC(C)[C@H]1CC[C@H](C(=O)N[C@H](Cc2ccccc2)C(=O)O)CC1 [nateglinide] (63.0056 µM) | 0.489
7 | NC[C@H]1O[C@H](O[C@H]2[C@H](O)[C@@H](O[C@H]3O[C@H](CO)[C@@H](O)[C@H](N)[C@H]3O)[C@H](N)C[C@@H]2N)[C@H](N)C[C@@H]1O [Tobramycin (free base)] (42.7786 µM) | 0.469
8 | CN(C)CCc1c[nH]c2ccc(C[C@H]3COC(=O)N3)cc12 [zolmitriptan] (65.9179 µM) | 0.474
9 | CCc1ccc(CCOc2ccc(CC3SC(=O)NC3=O)cc2)nc1 (centres undefined) [Pioglitazone] (56.1093 µM) | 0.477
10 | Cn1cnc([N+](=O)[O-])c1Sc1ncnc2[nH]cnc12 [Azathioprine] (72.1241 µM) | 0.465
11 | CC(C)C[C@H](NC(=O)[C@@H](COC(C)(C)C)NC(=O)[C@H](Cc1ccc(O)cc1)NC(=O)[C@H](CO)NC(=O)[C@H](Cc1c[nH]c2ccccc12)NC(=O)[C@H](Cc1cnc[nH]1)NC(=O)[C@@H]1CCC(=O)N1)C(=O)N[C@@H](CCCNC(=N)N)C(=O)N1CCC[C@H]1C(=O)NNC(N)=O [Goserelin acetate] (15.755 µM) | 0.485
12 | NC12CC3CC(CC(C3)C1)C2 [Amantadine HCl] (106.553 µM) | 0.505
13 | CCCCN1C[C@H](O)[C@@H](O)[C@H](O)[C@H]1CO [Miglustat] (91.2063 µM) | 0.456
14 | O=C(O)c1cc(=O)c2c(OCC(O)COc3cccc4oc(C(=O)O)cc(=O)c34)cccc2o1 [Disodium cromoglycate] (39.0365 µM) | 0.529
15 | C=C(CC)C(=O)c1ccc(OCC(=O)O)c(Cl)c1Cl [Ethacrynic acid] (65.9752 µM) | 0.513
16 | O=C1NCN(c2ccccc2)C12CCN(CCCC(c1ccc(F)cc1)c1ccc(F)cc1)CC2 [Fluspirilene] (42.0533 µM) | 0.865
17 | COC(=O)CCc1ccc(OCC(O)CNC(C)C)cc1 (centres undefined) [Esmolol] (67.7089 µM) | 0.459
18 | CN1CCN(C2=Nc3cc(F)ccc3Cc3ccccc32)CC1 [Fluperlapine] (64.6434 µM) | 0.512
19 | CC(=O)OCC(CCn1cnc2cnc(N)nc21)COC(C)=O [Famciclovir] (62.2396 µM) | 0.505
20 | O=C(O)c1cc(-c2ccc(F)cc2F)ccc1O [Diflunisal] (79.9349 µM) | 0.512
21 | CCN(CC)C(=S)SSC(=S)N(CC)CC [Disulfiram] (67.4445 µM) | 0.876
22 | CC/C(=C(\c1ccccc1)c1ccc(OCCN(C)C)cc1)c1ccccc1 [Tamoxifen citrate] (53.8319 µM) | 0.896
23 | Clc1ccc(Nc2nnc(Cc3ccncc3)c3ccccc23)cc1 [Vatalanib] (57.6664 µM) | 0.699
24 | Nc1ccn([C@H]2CC[C@@H](CO)O2)c(=O)n1 [2',3' - dideoxycytidine] (94.687 µM) | 0.474
25 | CC(=O)[C@]1(O)Cc2c(O)c3c(c(O)c2[C@@H](O[C@H]2C[C@H](N)[C@H](O)[C@H](C)O2)C1)C(=O)c1ccccc1C3=O [Idarubicin] (40.2005 µM) | 0.291
26 | COc1c(N2CCNC(C)C2)c(F)cc2c(=O)c(C(=O)O)cn(C3CC3)c12 (centres undefined) [Gatifloxacin] (53.276 µM) | 0.335
27 | CS(=O)(=O)c1ccc([C@H](O)[C@@H](COC(=O)CN)NC(=O)C(Cl)Cl)cc1 [Thiamphenicol glycinate] (48.3934 µM) | 0.478
28 | CN1CCN(CCCN2c3ccccc3Sc3ccc(C(F)(F)F)cc32)CC1 [Trifluoperazine 2HCl] (41.632 µM) | 0.873
29 | CC(C)[N+]1(C)[C@@H]2CC[C@H]1CC(OC(=O)C(CO)c1ccccc1)C2 (some centres undefined) [Ipratropium Br] (60.1563 µM) | 0.508
